# Reference: PubChem BioAssay
# Values joined by “and” are separate entries in the source; they are usually repeats but may differ in a detail not shown here. Identical values can stand only once. Active and inactive are the calls of the source. Cut-off read from the data, not from the text of the source: active = inhibition above about 80%; inactive = the rest.
# Test: growth inhibition, single agents and combos, UWB1.289, cell-based, BGB or cisplatin combos, synergistic combos for chromothripsis tumors (AID 1671456);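 note: cells exposed to compound for four days; 0% = vehicle DMSO and 100% = killing by high DMSO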
# Conditions: UWB1.289 ovarian carcinoma cells, measured here: inhibition with BGB combination, at 0.05 µM, stronger effect = higher value
row,SMILES,inhibition
1,COc1cc([C@@H]2c3cc4c(cc3[C@@H](O[C@@H]3O[C@@H]5CO[C@@H](c6cccs6)O[C@H]5[C@H](O)[C@H]3O)[C@H]3COC(=O)[C@H]23)OCO4)cc(OC)c1O,-23.8% and 2.23%
2,COc1cc(NS(C)(=O)=O)ccc1Nc1c2ccccc2nc2ccccc12,-10.9% and -18.9%
3,N=c1ccn2c(n1)O[C@H]1[C@H](O)[C@@H](CO)O[C@H]12,-40.2%

# Same assay, conditions: UWB1.289 ovarian carcinoma cells, measured here: inhibition with cisplatin combination, at 0.05 µM, stronger effect = higher value
row,SMILES,inhibition
1,COc1cc([C@@H]2c3cc4c(cc3[C@@H](O[C@@H]3O[C@@H]5CO[C@@H](c6cccs6)O[C@H]5[C@H](O)[C@H]3O)[C@H]3COC(=O)[C@H]23)OCO4)cc(OC)c1O,-2.66% and 12.3%
2,COc1cc(NS(C)(=O)=O)ccc1Nc1c2ccccc2nc2ccccc12,5.17% and -0.785%
3,N=c1ccn2c(n1)O[C@H]1[C@H](O)[C@@H](CO)O[C@H]12,-14.8%

# Test: growth inhibition, single agents and combos, LFS_MB_2R, cell-based, cisplatin combos, synergistic combos for chromothripsis tumors (AID 1671457);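 note: cells exposed to compound for four days before readout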
# Conditions: LFS_MB_2R medulloblastoma cells, at 0.5 µM, stronger effect = higher value
row,SMILES,inhibition
1,COc1cc([C@@H]2c3cc4c(cc3[C@@H](O[C@@H]3O[C@@H]5CO[C@@H](c6cccs6)O[C@H]5[C@H](O)[C@H]3O)[C@H]3COC(=O)[C@H]23)OCO4)cc(OC)c1O,-16.4% (inactive) and -13.1% (inactive)
2,COc1cc(NS(C)(=O)=O)ccc1Nc1c2ccccc2nc2ccccc12,-7.33% (inactive) and -4.82% (inactive)
3,N=c1ccn2c(n1)O[C@H]1[C@H](O)[C@@H](CO)O[C@H]12,-10.7% (inactive)

# Same assay, conditions: LFS_MB_2R medulloblastoma cells, measured here: combination with cisplatin, at 0.5 µM, stronger effect = higher value
row,SMILES,inhibition
1,COc1cc([C@@H]2c3cc4c(cc3[C@@H](O[C@@H]3O[C@@H]5CO[C@@H](c6cccs6)O[C@H]5[C@H](O)[C@H]3O)[C@H]3COC(=O)[C@H]23)OCO4)cc(OC)c1O,-12.1% and -0.448%
2,COc1cc(NS(C)(=O)=O)ccc1Nc1c2ccccc2nc2ccccc12,-3.1% and -25.3%
3,N=c1ccn2c(n1)O[C@H]1[C@H](O)[C@@H](CO)O[C@H]12,6.24%

# Same assay, conditions: LFS_MB_2R medulloblastoma cells, measured here: combination with cisplatin, at 5 µM, stronger effect = higher value
row,SMILES,inhibition
1,COc1cc([C@@H]2c3cc4c(cc3[C@@H](O[C@@H]3O[C@@H]5CO[C@@H](c6cccs6)O[C@H]5[C@H](O)[C@H]3O)[C@H]3COC(=O)[C@H]23)OCO4)cc(OC)c1O,-6.88% and 18.4%
2,COc1cc(NS(C)(=O)=O)ccc1Nc1c2ccccc2nc2ccccc12,21% and 20.3%
3,N=c1ccn2c(n1)O[C@H]1[C@H](O)[C@@H](CO)O[C@H]12,44.7%
